Compound activity deposited in PubChem by several laboratories.
H9c2 protect: cardioprotection against H2O2-induced cell death, primary screen, uHTS, H9c2 cells, ATPLite luminescence; protection from H2O2 cell death, % at 20 µM; actives 0.63% (n = 360,000); H9c2 cardiomyocytes, H2O2 injury protection, 2 h;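 active means compounds giving at least 50% protection of heart cells from peroxide-induced death in the single-dose screen, raw or plate-pattern-corrected value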;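 further: 0% = DMSO wells with peroxide and 100% = DMSO wells without peroxide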
NTR1 agonist: agonists of human NTR1, primary screen, imaging, U2OS cells, beta-arrestin-GFP, high content. NTR1-U2OS beta-arrestin-GFP spot imaging, agonist mode. actives 0.17% (n = 330,000). Neurotensin receptor type 1 (Homo sapiens), P30989. activation, % at 20 µM;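 active means activation at or above 40% of the spot to cytoplasm intensity ratio, with at least 20 cells analyzed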;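 further: 0% = DMSO without peptide and 100% = 100 nM NTR1 peptide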
Target sequence (P30989 whole entry, looked up): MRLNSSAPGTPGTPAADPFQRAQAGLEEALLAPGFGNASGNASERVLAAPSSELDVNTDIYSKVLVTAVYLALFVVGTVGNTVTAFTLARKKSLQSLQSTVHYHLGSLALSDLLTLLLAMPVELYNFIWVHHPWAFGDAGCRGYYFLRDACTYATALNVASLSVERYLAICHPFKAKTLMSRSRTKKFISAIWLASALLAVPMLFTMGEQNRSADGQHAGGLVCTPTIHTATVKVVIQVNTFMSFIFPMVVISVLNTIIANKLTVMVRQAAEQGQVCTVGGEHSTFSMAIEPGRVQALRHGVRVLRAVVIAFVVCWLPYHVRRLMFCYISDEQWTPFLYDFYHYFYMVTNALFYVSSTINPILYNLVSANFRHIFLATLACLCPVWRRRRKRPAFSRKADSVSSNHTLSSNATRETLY
Mot1-301 SUMO: yeast Mot1-301 growth rescue at high temperature, primary screen, SUMOylation pathway inhibitor project, S. cerevisiae, ATP luminescence, 38.5C; growth rescue, % at 18.8 µM; S. cerevisiae Mot1-301 growth rescue; percent above DMSO median, 100 means doubled; actives 1% (n = 320,000); AID 2716, 2010;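 active means every valid replicate shows activation above 250% relative to neutral control wells; inactive means the rest, any valid replicate at or below 250%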;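 further: OY570 slx delta 5 strain wells were the positive control but not used for scaling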
AHR act: AHR activators, primary screen, cell-based, luminescence, luciferase reporter, human; AHR-responsive luciferase reporter cells; activation, % at 5 µM; actives 2.5% (n = 320,000); AID 2796, 2010; in the data active means activation above about 47%;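 further: 0% = vehicle wells and 100% = reference agonist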
AI-2 QS mod: Vibrio harveyi AI-2 quorum sensing modulators, primary screen, JMH597 strain, luminescence/OD600 ratio | actives 0.4% (n = 300,000) | activity change, % at 7.5 µM | Vibrio harveyi JMH597 AI-2 luminescence/OD600 ratio, 9 h; stronger effect = lower value; strain lacks LuxN and CqsS sensors; 0 = neutral-control median; in the data active means activity change below about -75%, passing the limit was not always enough;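 further: luminescence divided by OD600 gain over 9 h not by final OD600 alone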
GRIN3A LBD mod: binders of NR3A ligand-binding domain, primary screen, biophysical, differential scanning fluorimetry, uHTS | Glutamate receptor ionotropic, NMDA 3A (GRIN3A) ligand-binding domain | NR3A LBD differential scanning fluorimetry, Tm shift; 0% = protein alone, 100% = glycine-bound protein | Tm shift relative to glycine control, % at 25 µM | actives 2.5% (n = 340,000) | AID 1259313, 2017;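 active means melting temperature shift of at least 10% of the positive control shift, at one fixed dose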
Numbers without * were called inactive; x = no result given. An excerpt weighted towards active compounds, which were near 6.2% of everything screened.

SMILES	H9c2 protect	NTR1 agonist	Mot1-301 SUMO	AHR act	AI-2 QS mod	GRIN3A LBD mod
CC(Oc1cccnc1[N+](=O)[O-])C(=O)Nc1ccc(Cl)cn1 (stereo unspecified)	1	-1	-13	56*	x	1
C#CCOCCOCCOCCNc1nc(N2CCN(C(=O)CCCCCCCCCCNC(=O)[C@H](CCCCN)n3cc(C[C@@H](C)CC)nn3)CC2)nc(N2CCN(C(=O)CCCCCCCCCCNC(=O)[C@H](CCCCN)n3cc(C[C@@H](C)CC)nn3)CC2)n1	-8	x	-13	-3	-4	19*
CC(=O)Nc1c(C(=O)O)oc2ccccc12	4	-1	-32	8	4	0
O=C(NCCO)C(=O)NCC1OCCCN1S(=O)(=O)c1cc(F)ccc1F (stereo unspecified)	-3	-1	-14	3	16	136*
CN(C)S(=O)(=O)c1cc(NC(=O)COC(=O)CCc2ccccc2)ccc1Cl	-2	2	-10	-1	9	-4
CCOc1cc(/C=C2\N=C(SCC)SC2=O)cc([N+](=O)[O-])c1OC(C)=O	-15	8	224	9	-3	6
COc1cccc(C(=O)Nc2cccc(-c3nnc(-c4ccco4)o3)c2)c1	113*	37	9	1	0	-14
CN(Cc1cnn(Cc2ccccc2)c1)C(=O)CN=C1NS(=O)(=O)c2ccccc21	-2	0	-2	-1	x	-3
COc1ccc(-c2cn[nH]c2-c2ccc(O)cc2O)cc1	1	2	0	26	4	2
COc1cccc(NC(=O)Nc2nc(SC)ns2)c1	-13	1	-6	31	-12	12*
CCCCC1=CC2=CC(=O)C(C)(OC(=O)CC)C(=O)C2=CN1CCOC (stereo unspecified)	1	0	63	2	20	61*
O=C(Nc1cccc2ccccc12)N1CC=C(c2ccccc2)CC1	-6	-2	14	54*	20	1
COc1ccc(NC(=S)N(CCc2c(C)[nH]c3ccc(C)cc23)Cc2cccnc2)cc1	-9	8	16	54*	9	-8
CC(=O)Nc1ccc(N2C(=O)CSC2c2cccc(Br)c2)cc1 (stereo unspecified)	1	0	-6	8	0	0
COc1cccc(C(=O)NC(=S)Nc2ccc3c4c(cccc24)CC3)c1	-12	2	6	67*	0	-15
CC(C)n1cnc2c(Nc3cccc(Cl)c3)nc(NCCCO)nc21	-2	-2	246	69*	19	-1
O=C(COC(=O)c1ccco1)c1ccc2ccccc2c1	-5	-1	-6	0	-4	10*
CC1(C(=O)NS(=O)(=O)c2ccc3c(c2)CCO3)CCN1C(=O)C1(c2ccc(Cl)cc2)CCC1 (stereo unspecified)	0	x	x	x	x	x
Cc1c(CN(C)C)c2c(n1C)C(=O)c1ccc(Br)cc1-2	2	-1	-24	71*	10	-1
CC1=Nc2ccc(C)cc2/C1=C/c1c(N)n2c(S(=O)(=O)C(C)C)nsc2nc1=O	12	x	x	x	26	18*
O=C(Cc1nc2ccccc2[nH]1)N/N=C/c1ccccc1	-1	-2	3	11	-22	0
CN(C(=O)c1cccnc1)c1nnc(-c2ccccn2)s1	2	0	-11	54*	32	-1
CCc1ccc(S(=O)(=O)/N=C2\C=C(NS(=O)(=O)c3ccccc3)C(=O)c3ccccc32)cc1	-5	2	x	x	18	2
CCOC(=O)CSc1nc2c(sc(=S)n2-c2ccccc2OC)c(=O)n1Cc1ccco1	12	30	4	1	26	19*
CCCC(=O)Nc1nc(C)c(-c2csc(Nc3ccc(Cl)cc3)n2)s1	-4	2	-17	65*	10	4
SMILES	H9c2 protect	NTR1 agonist	Mot1-301 SUMO	AHR act	AI-2 QS mod	GRIN3A LBD mod
O=c1oc2ccc(Cl)cc2cc1-c1ccccc1	-7	-2	20	-8	11	14*
c1ccc(-c2nccc3ccccc23)cc1	0	2	75	3	18	1
Cc1csc(=O)n1CC(=O)OCC(=O)c1ccc(Br)cc1	3	-1	-6	-2	27	4
OCCCNc1ncnc2c1[nH]c1ccccc12	-5	-1	-5	23	4	-2
O=C(c1ccc(Br)o1)N1CCN(c2ncccn2)CC1	-1	-3	-1	59*	11	1
N/C(=N\OC(=O)c1ccccc1Cl)c1ccccc1	-22	3	-2	54*	17	2
O=C(COC(=O)CCCSc1nc2ccccc2[nH]1)Nc1cccc(F)c1	4	-2	386	-1	17	-7
O=C(NCCc1ccccc1)c1n[nH]c(=O)c2ccccc12	7	1	-17	4	26	0
CCn1cc(Br)c(C(=O)NC(=S)Nc2ccc(C(=O)OC)cc2)n1	-1	2	-9	0	16	12*
O=C(N/N=C/c1cccnc1)c1ccc2ccccc2c1O	-12	0	-9	x	48	-3
COC(=O)c1sc(NC(=S)NNC(=O)c2c(Br)c(C)nn2C)c(C(=O)OC)c1C	-10	5	-1	4	64	12*
COc1ccc(C(c2nnnn2C(C)(C)C)N2CCN(c3nc4ccccc4s3)CC2)cc1 (stereo unspecified)	4	x	x	x	16	13*
COc1ccc(OCCSc2nc3ccccc3n2CCC(=O)O)cc1	5	1	10	0	18	-4
Cc1ccnc(Nc2nc(-c3c(C)nc4sccn34)cs2)c1	-8	3	-19	-1	18	16*
CSc1cccc(NC(=O)/C=C/c2ccc(Cl)cc2)c1	-14	10	5	3	-28	17*
O=C(NNC(=O)c1ccc(Br)o1)c1csc(N2CCOCC2)n1	3	-1	-3	0	x	0
CCOC(=O)c1sc(NC(=O)c2ccccc2)cc1C	-16	2	-33	-6	15	4
C#CCOCCOCCOCCNc1nc(N2CCN(C(=O)CCCCCCCCCCNC(=O)[C@H](CCCCN)n3cc(CCCC(=O)O)nn3)CC2)nc(N2CCN(C(=O)CCCCCCCCCCNC(=O)[C@H](CCCN=C(N)N)n3cc(C[C@@H](C)CC)nn3)CC2)n1	-4	1	-19	-1	-22	23*
COc1cccc(NCc2cc(=O)oc3cc(C)c(C(C)C)cc23)c1	-4	10	20	5	-9	-2
